Reference: PubChem BioAssay (NCI)
The panel holds about 79,000 compounds, 15% with a hit somewhere; the sample as a whole holds those more often. Values without a mark were called inactive. Calls of active or inactive are those of the source. Cut-off read from the data, not from the text of the source: active = growth inhibition above about 70%; inactive = the rest.

How the values were obtained:
[1] = NCI Yeast Anticancer Drug Screen. Data for the rad50 strain (AID 155);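 note: 0% = growth of vehicle-only cultures of the same strain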; details: S. cerevisiae rad50 strain growth inhibition, active compounds read high
Procedure, shortened: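 DNA repair mutant yeast, compound exposure, growth read-out; inhibition is taken relative to vehicle.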

[2] = NCI Yeast Anticancer Drug Screen. Data for the mec2-1 strain (AID 157); details: S. cerevisiae mec2-1 strain, active compounds read high
Procedure, shortened: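 Vehicle-treated cultures served as reference for growth inhibition of compound-exposed mec2-1 yeast.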

[3] = NCI Yeast Anticancer Drug Screen. Data for the sgs1 mgt1 strain (AID 161);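 note: 0% = growth of cultures given vehicle only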; details: S. cerevisiae sgs1 mgt1 strain, active compounds read high
Procedure, shortened: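 Genetically altered yeast, compound exposure, growth inhibition relative to vehicle.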

[4] = NCI Yeast Anticancer Drug Screen. Data for the cln2 rad14 strain (AID 165);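 note: 0% = growth equal to vehicle treated cultures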; details: S. cerevisiae cln2 rad14 strain, active compounds read high
Procedure, shortened: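 Each compound was tested on cln2 rad14 yeast. Inhibition of growth was calculated against vehicle-exposed controls.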

[5] = NCI Yeast Anticancer Drug Screen. Data for the bub3 strain (AID 167); details: S. cerevisiae bub3 mutant strain, active compounds read high
Procedure, shortened: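 In this screen, a yeast mutant lacking normal mitotic checkpoint function is challenged with compound. Relative growth versus vehicle gives the inhibition value.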

[6] = NCI Yeast Anticancer Drug Screen. Data for the mlh1 rad18 strain (AID 175); details: S. cerevisiae mlh1 rad18 strain growth inhibition, active compounds read high
Procedure, shortened: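 Vehicle-treated cultures served as the reference for growth inhibition in a yeast strain carrying DNA damage repair alterations exposed to each compound.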

[7] = at 5.0 µM (retest, dose inferred, filed as 0.5)
[8] = at 50.0 µM (retest, dose inferred, filed as 5.0)

SMILES	growth inhibition [1, 7]	growth inhibition [1, 8]	growth inhibition ([1]; at 50.0 µM)	growth inhibition [2, 7]	growth inhibition [2, 8]	growth inhibition ([2]; at 50.0 µM)	growth inhibition [3, 7]	growth inhibition [3, 8]	growth inhibition ([3]; at 50.0 µM)	growth inhibition [4, 7]	growth inhibition [4, 8]	growth inhibition ([4]; at 50.0 µM)	growth inhibition [5, 7]	growth inhibition [5, 8]	growth inhibition ([5]; at 50.0 µM)	growth inhibition [6, 7]	growth inhibition [6, 8]	growth inhibition ([6]; at 50.0 µM)
CC(C=O)Cc1ccccc1 (configuration not stated)	2%	-6%	-8.9%	5%	-1%	-8.05%	3%	-4%	-3.35%	-2%	-8%	37%	-1%	-4%	10.3%	-4%	-8%	-1.45%
CC1(C)c2ccccc2-c2nc3ccccc3cc2C1Br (configuration not stated)	-1%	29%	37.6%	-4%	26%	46.7%	-4%	23%	73.7% (active)	-22%	4%	44.3%	2%	59%	95% (active)	-1%	27%	70.5% (active)
COc1ccc(CN2C(=O)C(Cl)=C(Cl)C2=O)c(OC)c1	-1%	50%	99.5% (active)	4%	59%	99.7% (active)	-2%	73% (active)	99.6% (active)	-4%	27%	99% (active)	-2%	68%	99.5% (active)	-2%	44%	99.5% (active)
CCCCCCCCCCCCCCCC1(OC)C[N+](C)(C)CCO1 (configuration not stated)	99% (active)	99% (active)	99.5% (active)	100% (active)	100% (active)	99.7% (active)	99% (active)	100% (active)	99.7% (active)	100% (active)	100% (active)	99.5% (active)	99% (active)	99% (active)	99.7% (active)	99% (active)	100% (active)	99.7% (active)
COc1ccc2c(Cc3ccccc3)c3[n+](cc2c1OC)CCc1cc2c(cc1-3)OCO2	2%	98% (active)	98.8% (active)	8%	97% (active)	99.2% (active)	4%	99% (active)	99% (active)	-1%	98% (active)	98.2% (active)	12%	98% (active)	98.8% (active)	-4%	97% (active)	98.9% (active)
Cc1ccc[n+](CC(=O)C2CCC3C4CC=C5CC(O)CCC5(C)C4CCC23C)c1 (configuration not stated)	2%	28%	95.4% (active)	1%	24%	98.2% (active)	5%	64%	98.8% (active)	6%	25%	90.1% (active)	3%	27%	96.8% (active)	-4%	24%	98% (active)
O=C(CCl)NC(=O)N(/N=C/c1ccco1)c1ccccc1	-1%	52%	44.8%	3%	60%	47%	-4%	38%	55.2%	1%	24%	-16.1%	3%	83% (active)	59.2%	3%	68%	58%
Nc1nnc2nc(CC(=O)c3ccc([N+](=O)[O-])cc3)c(CC(=O)c3ccc([N+](=O)[O-])cc3)nn12	6%	-3%	3.7%	15%	15%	19.2%	6%	2%	11.8%	4%	4%	43.1%	6%	1%	0.8%	4%	26%	3.05%
Cn1nc(-c2ccccc2NC(=O)C(F)(F)F)c(=O)n(C)c1=S	-3%	37%	56.9%	3%	21%	43.9%	14%	25%	50.5%	-3%	14%	33.6%	4%	27%	27.7%	0%	34%	73.9% (active)
